Source: PubChem (The Scripps Research Institute Molecular Screening Center)
M1 antag = blocks human M1 muscarinic receptor | hit rate 1.3% among 360,000 | inhibition, % at 3 µM | P11229 | CHO-K1 hM1, Fluo-8 calcium fluorescence, ACh EC80 antagonist | AID 588852;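 active = percent inhibition above its own plate's cutoff, namely the mean of that plate's compound wells plus 3 SD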;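 note: peak over basal fluorescence ratio during 140 s after agonist addition; 0% = ACh EC80 plus DMSO and 100% = DMSO alone without agonist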
Target sequence (P11229 whole entry, looked up): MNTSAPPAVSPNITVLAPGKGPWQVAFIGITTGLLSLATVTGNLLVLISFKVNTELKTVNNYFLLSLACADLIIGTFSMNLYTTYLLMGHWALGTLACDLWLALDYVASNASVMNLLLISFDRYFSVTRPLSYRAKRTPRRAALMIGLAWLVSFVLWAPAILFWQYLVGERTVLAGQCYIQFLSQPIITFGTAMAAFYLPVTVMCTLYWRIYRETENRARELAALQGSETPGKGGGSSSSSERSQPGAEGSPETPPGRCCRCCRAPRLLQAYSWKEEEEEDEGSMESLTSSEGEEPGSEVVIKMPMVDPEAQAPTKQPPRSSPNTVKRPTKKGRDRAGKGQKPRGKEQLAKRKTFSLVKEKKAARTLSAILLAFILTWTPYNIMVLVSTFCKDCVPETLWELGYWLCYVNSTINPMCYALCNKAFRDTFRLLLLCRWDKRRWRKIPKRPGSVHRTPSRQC
CHO-K1 Ca antag = M1 antagonist counterscreen hit in parental CHO-K1 cells; inhibition, % at 3 µM; ATP-induced calcium, Fluo-8 fluorescence; hit rate 0.6% among 360,000; AID 602250;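 active = inhibition above a per-plate cutoff, the plate's mean sample inhibition plus 3 SD, cut at about 24% in these data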;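 note: 0% = DMSO plus EC80 ATP and 100% = DMSO alone without ATP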
M1 PAM = potentiates human M1 receptor response to acetylcholine | P11229 | CHO-K1 hM1, Fluo-8 calcium fluorescence, ACh EC20; 0% = ACh EC20, 100% = maximal ACh | activation, % at 3 µM | hit rate 0.088% among 360,000; in the data active = activation above about 19%, passing the limit was not always enough
CHO-K1 Ca ag = counter-screen for M1 agonists: effect in parental CHO-K1 cells. activation, % at 3 µM. Fluo-8 calcium fluorescence; scaled to maximal ATP response, vehicle zero. hit rate 0.48% among 360,000; in the data active = activation above about 15%;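 note: untransfected CHO-K1 host cells lacking M1 receptor as counterscreen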
M1 PAM parental = M1 PAM counterscreen hit in parental CHO-K1 cells | ATP EC20, Fluo-8 calcium fluorescence; 0% at ATP EC20, 100% at ATP max | AID 602247 | activation, % at 3 µM | hit rate 0.02% among 360,000;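 active = activation above the run cutoff, the mean activation of all test compounds plus 3 SD, cut at about 40% in these data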;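 note: peak over basal fluorescence ratio in a 140 s read after ATP addition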
CHRM1 agonist = human M1 muscarinic receptor agonism | P11229 | CHO-K1 hM1, Fluo-8 calcium fluorescence, agonist mode; 0% DMSO, 100% acetylcholine EC100 | activation, % at 3 µM | hit rate 0.33% among 360,000 | AID 588814;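 active = activation above the run's mean compound activation plus 3 SD, cut at about 16% in these data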;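 note: peak over basal fluorescence ratio within a 140 s kinetic read after compound addition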
* hit, by the source's call. Hits are enriched below; roughly 2.3% of the tested compounds scored in any of these assays.

SMILES	M1 antag	CHO-K1 Ca antag	M1 PAM	CHO-K1 Ca ag	M1 PAM parental	CHRM1 agonist
COc1ccc(C(=O)C2CCCN(Cc3ccc(F)cc3F)C2)cc1F (stereo unspecified)	71.0*	-14.4	-26.1	1.7	10.5	-7.9
CC(C)(C)c1ccc(C(=O)C2CCCN(C3CCC3)C2)cc1 (stereo unspecified)	51.8*	-8.2	-22.4	1.2	15.6	-6.8
CC1(C)OC(c2ccccc2)=C/C(=C/C=C2C(=O)NC(=O)NC2=O)O1	9.7	4.2	-3.6	10.5	-2.6	16.6*
CC(=O)N(C)C1=Nc2ccc(Cl)cc2C(c2ccccc2)=[N+]([O-])C1	-16.0	-6.3	9.6	1.6	16.3	-1.0
N#CC1=C(N)Oc2c(c(=O)oc3ccccc23)C1c1cccnc1 (stereo unspecified)	-11.5	-10.9	5.8	-0.1	5.7	-2.2
CC[N+]12CCC(CC1)C(=C(c1ccccc1)c1ccccc1)C2	97.6*	11.8	-24.7	-0.3	-7.6	-8.1
Cc1cc(OCC(=O)N2C[C@H]3C[C@@H](C2)c2cccc(=O)n2C3)c2c(C)cc(=O)oc2c1	-16.7	17.8	11.5	0.0	-2.9	-1.7
C[N+]12CCC(CC1)C(=C(c1ccccc1)c1ccccc1)C2	98.4*	-8.8	-24.9	0.2	20.6	-7.0
COC(=O)C1=C(c2ccc(F)cc2OCc2ccccc2)C[C@@H]2CC[C@H]1N2C(=O)N1CCCCC1	-1.1	-7.0	-6.2	-1.4	9.3	-11.0
O=C(c1cccc(C(F)(F)F)c1)C1CCCN(Cc2ncc[nH]2)C1 (stereo unspecified)	17.4	-9.7	-28.8	0.9	16.9	-13.1
O=C1NC(=O)C(=Cc2ccc(-c3ccc(F)cc3O)o2)C(=O)N1	46.7*	-11.3	-0.2	5.2	25.9	37.8*
Cc1ccc(C(=O)C2CN(C)CC2C(=O)c2ccc(C)cc2)cc1 (stereo unspecified)	13.0	2.8	-6.8	0.1	-0.7	-1.9
O=C(c1cc2cc(Cl)ccc2[nH]1)N1CCC2(CC1)OCCO2	-9.6	-6.6	20.4	1.4	1.7	1.4
CC1(C)NC(=S)C(C)(C)N1N=O	-16.4	-5.7	6.2	0.9	8.9	1.0
O=P(Nc1cccnc1)(Oc1ccccc1Cl)Oc1ccccc1Cl	21.9	2.5	-16.4	6.4	10.7	-8.7
O=C(CCc1ccc(O)cc1)N1C[C@H]2C[C@@H](C1)c1cccc(=O)n1C2	-8.9	-6.6	4.0	0.3	9.5	-2.8
COc1c2c(cc3c1OCO3)CC[N+](C)=C2	-6.5	1.6	3.5	0.4	-3.2	-5.8
COC1CC2C=C(C)C=CC=CC(=O)NC(c3ccccc3)CC=CCCC(O)CC(=O)C2=C1O (stereo unspecified)	55.7*	23.4	-17.6	10.0	18.0	12.4
CCOC(=O)C1(CCc2ccccc2)CCN(Cc2cccc3cnccc23)CC1	47.7*	6.4	-33.6	0.2	8.6	-13.6
CCc1ccc(C2=NN(CCC(=O)N3CCC4(CC3)OCCO4)C(=O)CC2)cc1	-14.6	-13.1	14.3	-0.1	20.6	-2.4
C=CCC1(CCCCC)C(=O)NC(=S)NC1=O	9.0	7.7	-9.5	-0.5	-23.1	-8.4
c1ccc2c(c1)Sc1ccccc1N2CC1CN2CCC1CC2 (stereo unspecified)	98.5*	4.8	-25.9	0.1	1.2	-8.7
O=C(c1cc(=O)[nH]c2ccc(Br)cc12)N1CCC2(CC1)OCCO2	-9.6	25.8*	5.2	0.1	-5.8	-2.3
C[N+](C)(C)CC1CCCC1=O (stereo unspecified)	-15.2	-23.5	7.4	0.7	27.2	-1.5
NC(=Nc1ccccc1)NN=Cc1c[nH]c2ccccc12	-4.0	-6.1	-0.7	5.3	11.9	-0.1
SMILES	M1 antag	CHO-K1 Ca antag	M1 PAM	CHO-K1 Ca ag	M1 PAM parental	CHRM1 agonist
COC(=O)C1=C(c2ccc(Cl)c(C(F)(F)F)c2)C[C@@H]2CC[C@H]1N2C(=O)NCCO	-0.3	-12.6	-0.8	0.0	17.5	-7.5
COC(=O)C1=C(c2ccccc2)C[C@@H]2CC[C@H]1N2C	59.5*	-10.4	-31.4	0.2	17.9	-8.4
COC(=O)C1=C(c2cc3ccccc3o2)C[C@@H]2CC[C@H]1N2C(=O)NCCNC(C)=O	32.5*	-1.4	-24.4	1.6	0.1	-12.4
CN(C)Cc1c[nH]c2cc([N+](=O)[O-])ccc12	-8.6	-3.3	5.4	1.0	7.4	-6.5
COc1ccccc1OCC#CCN1CCCC1	90.3*	1.7	-21.8	1.8	10.5	-6.9
N#CC[N+]1(CCCNP2(=O)C=C(c3ccccc3)OC(c3ccccc3)=C2)CCOCC1	-7.1	-0.8	6.9	-0.7	8.0	-5.4
COc1ccc(C(=O)C2CCCN(CCc3ccccc3)C2)cc1OC (stereo unspecified)	54.7*	8.7	-31.6	0.2	-4.0	-11.1
Cc1ccc(C(=O)C2CN3CCC2CC3)cc1 (stereo unspecified)	27.7*	-9.1	-7.2	-0.4	15.6	1.0
CC12CC1(C)C(=O)N(c1cc(Cl)cc(Cl)c1)C2=O (stereo unspecified)	-6.7	1.5	8.8	-0.9	-5.1	-2.3
Cc1cccc(C)c1NC1=NCCCCS1	10.9	-2.8	-1.0	0.6	-4.3	-5.5
Cc1cc(O)c2c(c1)OC(C)(C)C1=C2CC(C)CC1 (stereo unspecified)	-6.0	-19.6	-3.9	0.5	14.9	-7.0
Clc1ccc(OCC#CCN2CCCCCC2)cc1	48.9*	-14.1	-21.9	0.9	12.3	-5.5
COC(=O)C1=C(c2cccc(C#N)c2)C[C@@H]2CC[C@H]1N2C(=O)NC1CCCCC1	0.1	-3.9	6.6	-0.9	9.9	-9.9
COC(=O)C1=C(c2ccc(F)cc2OCc2ccccc2)C[C@@H]2CC[C@H]1N2C(=O)NCc1ccccc1C(F)(F)F	31.7*	-7.1	-24.1	-0.1	-9.1	-8.7
COC(=O)C1=C(c2ccc(F)cc2F)C[C@@H]2CC[C@H]1N2C(=O)NC(C)C	-4.2	3.3	-1.4	-0.5	9.4	-9.0
CC(C)C(=O)NC(Oc1ccccc1Cl)C(Cl)(Cl)Cl (stereo unspecified)	-4.6	-8.5	-2.2	-0.4	7.2	-13.3
CCn1ccnc1CN1CCCC(C(=O)c2cccc(C(F)(F)F)c2)C1 (stereo unspecified)	77.6*	-4.4	-27.0	3.5	7.6	-9.8
Oc1ccc2c3c1O[C@H]1c4oc5ccccc5c4C[C@@]4(O)[C@@H](C2)N(CC2CC2)CC[C@]314	-33.5	5.5	2.5	0.3	-10.2	-7.2
CCOC(=O)c1ccc(N=Cc2c(O)n(-c3ccc(OC)cc3)c(=S)[nH]c2=O)cc1	34.4*	-4.1	-30.2	2.1	9.4	-11.8
